# Compound activity from PubChem.
# APEX1 inh: APE1 (human) endonuclease inhibition; P27695; recombinant APE1, TAMRA/BHQ-2 abasic DNA cleavage fluorescence; Potency, µM (series often up to 65.8 µM), for the others: top-dose activity change, negative = inhibition, usual class: inhibitors; actives 0.35% (n = 350,000);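 also: plate controls were vehicle for no effect and reference inhibitor for full effect; nearly all actives have a fitted effect of over 55% in size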
#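 Quantitative HTS: incision of a TAMRA/BHQ-2 double-stranded substrate bearing a tetrahydrofuran abasic site by 0.75 nM APE1 raises fluorescence. Substrate 50 nM final, added after 15 min compound preincubation at room temperature; progress as third-minus-first kinetic read difference.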
# Pol kappa inh: inhibitors of human DNA polymerase kappa. AID 588579. Potency, µM (top dose mostly 107 µM), without a hit: top-dose activity, negative = inhibition, usual class: inhibitors. purified Pol kappa, fluorescent DNA synthesis assay, 10 min. actives 0.53% (n = 400,000). Q9UBT6; also: % is scaled to controls: 0 for no effect and ±100 for the full control effect
#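 Inhibition of 10 nM Pol kappa is measured by a fluorescent read-out at 0 and 10 min following addition of 50 nM substrate (final), with a 15-min room-temperature compound preincubation.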
# POLH inh: inhibitors of human DNA polymerase eta; AID 588591; Potency, µM (doses to about 114 µM), inactives show top-dose activity change, negative = inhibition, hits mostly inhibitors; actives 1.2% (n = 390,000); recombinant Pol eta, fluorescent DNA replication assay; Q9Y253; also: % is scaled to controls: 0 for no effect and ±100 for the full control effect
#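 Pol eta at 10 nM preincubated with compounds 15 min at room temperature; reaction started with fluorescent substrate (50 nM final) and read kinetically at 0 and 10 min.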
# POLI inh: blocks human DNA polymerase iota activity | Q9UNA4 | Pol iota fluorescent replication assay, 10 min | Potency, µM (doses to about 115 µM), without a hit: top-dose activity, negative = inhibition, most hits filed as inhibitors | actives 1% (n = 390,000)
#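 Fluorescent replication assay read twice, at 0 min and 10 min after adding 50 nM (final) substrate. Enzyme (10 nM) and compounds were first incubated 15 min at room temperature; enzyme-free buffer wells were negative controls.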
# Pol beta inh: inhibitors of human DNA polymerase beta | P06746 | Potency, µM (titrated, usually from 114 µM), for inactives: at the highest dose activity change, negative = inhibition, hits mostly inhibitors | actives 1.3% (n = 340,000) | Pol beta primer extension/strand displacement, fluorescence kinetic; also: % is scaled to controls: 0 for no effect and ±100 for the full control effect
#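 Human Pol beta at 10 nM; strand-displacement substrate 50 nM final. Compound exposure 15 min at room temperature before start, reaction 10 min at room temperature.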
# GLS inhibitor: inhibitors of human glutaminase (GLS); actives 0.21% (n = 410,000); O94925; GLS enzymatic activity, qHTS titration; Potency, µM (series often up to 45.5 µM), for the others: at the highest dose activity change, negative = inhibition, actives largely listed as inhibitors; also: % is scaled to controls: 0 for no effect and ±100 for the full control effect
#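 hKGA in 45 mM KH2PO4 (pH 8.2), 0.02% Tween-20 with compound, then 1mM L-Glutamine (stock as added) plus glutamate oxidase/HRP/Amplex red coupling mix. Fluorescence read initially and after 30 min at RT; signal change reflects glutamate formation.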
# TbPGK inh: TbPGK inhibition, hit validation; shares compounds with Pol kappa inh; TbPGK coupled GAPDH assay, Kinase-Glo luminescence; Potency, µM (series often up to 57.5 µM), for inactives: at the highest dose activity change, negative = inhibition, actives largely listed as inhibitors; AID 686980; actives 79% (n = 500); also: % is scaled to controls: 0 for no effect and ±100 for the full control effect; nearly all actives have a fitted effect of over 65% in size
# Pol iota confirm: Inhibitors of human DNA polymerase iota, confirmation | Pol iota primer extension, TAMRA/BHQ fluorescence | shares compounds with Pol kappa inh | AID 720496 | actives 77% (n = 1,500) | Potency, µM, hits mostly inhibitors
# Starred values were filed as active, the others as inactive; ? = inconclusive; / = no result given; [ ] = remark or other dose. The list is not random: actives were taken first. Their share in the collection is about 2.4%. Calls follow the shape of the dose curve; as a rule, active = well fitted curve in the direction sought with a large enough effect; inconclusive = small, poorly fitted or top-dose-only effect, or another doubt; inactive = no such curve, though single readings can be large; an effect the other way counts as inactive or inconclusive. Potency is read from the fitted curve at half-maximal effect.
SMILES,APEX1 inh,Pol kappa inh,POLH inh,POLI inh,Pol beta inh,GLS inhibitor,Pol iota confirm,others
O=c1c(=O)n(O)c2ccccc2n1O,-2%,1%,-6%,-26%,9%,13µM*,?,
COc1ccc(-c2cc(C(=O)O)c(C)o2)cc1OC,-2%,4%,6%,14%,7%,/,/,
O=C(c1cc2ccccc2oc1=O)N(Cc1ccccc1)CC1CCCO1 (stereo unspecified),-2%,-9%,5%,2%,7%,1%,/,
O=C(O)C1OC(Oc2c(-c3ccc(O)c(O)c3)oc3cc(O)cc(O)c3c2=O)C(O)C(O)C1O (stereo unspecified),7.1µM*,14µM*,6.3µM*,22µM*,8.9µM*,32%,/,TbPGK inh=10µM*
C/C(=N\NC(=O)c1ccccc1NC(=O)c1ccc(Cl)cc1)c1ccncc1,-11%,-2%,-17%,50%,4%,-6%,/,TbPGK inh=6.5µM*
C=CC[C@H]1CC(C)=C[C@H](CC=C)N1,4%,-3%,-18%,27%,3%,4%,/,
COc1cccc(C(=O)O/N=C(\N)c2ccccn2)c1,27%,-6%,-1%,-10%,16%,-3%,/,TbPGK inh=15µM*
O=C1Nc2ccccc2C1(O)Cc1ccncc1 (stereo unspecified),-2%,1%,-16%,16%,-23%,0%,/,
CC1=NN2C(=N)/C(=C\c3cc(C)n(-c4cccc(C)c4)c3C)C(=O)N=C2S1,-2%,-10%,-18%,-22%[58.9 µM],0%,-16%,/,
Cc1cccc(NC(=O)c2cc3c(=O)n4ccccc4nc3s2)c1,14%[12.4 µM],1%,45µM*,?,7.1µM*,-21%,67*,
Cc1c(C(=O)N2CC3(CC(c4cccc(NC(=O)CC(c5ccccc5)c5ccccc5)c4)=NO3)C[C@@H]2C(N)=O)cc([N+](=O)[O-])cc1[N+](=O)[O-] (stereo partly specified),-6%,0%,-13%,6%,-11%,-5%,/,
C=CCNC(=O)c1cc2sccc2n1C,0%,-14%,-1%,?,-3%,-1%,/,
CCC(C)NC(=O)C1CCN(S(=O)(=O)c2cc([N+](=O)[O-])ccc2Cl)CC1 (stereo unspecified),0%,-12%,-17%,58%,-1%,1%,/,
CC(C)n1c(O)c(/C=C2\C=NN=C2c2ccccc2)sc1=S,-4%,-8%,1%,-22%,-1%,4%,/,
Cc1sc2nc(SCC(=O)Nc3ccc(Cl)c(C(=O)O)c3)[nH]c(=O)c2c1C,/,-11%,-12%,33%,/,0%,/,
NC1(C#Cc2ccc3oc(=O)c(-n4cc(-c5ccsc5)nn4)cc3c2)CCCCC1,3%,7%,-19%,15%,/,3%,/,
CC(C)(C)CC(=O)Nc1cc2c3c(c1)CCN3C(=O)CC2,-2%,-15%,-18%,35%,30%,2%,/,
CCN1/C(=C/C(C)=C/c2sc3ccccc3[n+]2CC)Sc2ccccc21,-14%,?,40µM*,32µM*,35µM*,?,/,TbPGK inh=?
CC(C)(C)NC(=O)c1c(F)c(F)c(F)c(F)c1F,-1%,-2%,-18%,1%,3%,1%,/,
CSC(SC)=C(C(C)=O)C(=O)c1ccc(C)cc1,17%,-5%,-5%,13%,15%,-10%,/,
CC(=O)Nc1sc2c(c1-c1nc3ccccc3s1)CCN(C)C2,/,/,/,/,/,/,38*,
O=CC(O)C1OC(=O)C(O)C1O (stereo unspecified),/,50µM*,7.9µM*,45µM*,/,11µM*,/,TbPGK inh=3.3µM*
C=C(C)C(=O)Nc1ccc(OC(F)(F)C(F)F)c(NC(=O)C(=C)C)c1,-11%,?,18µM*,4%,32µM*,13µM*,/,TbPGK inh=6.5µM*
COc1ccc2nc(NC(=O)c3ccoc3C)sc2c1,3%,-10%,5%,-10%[58.9 µM],-1%,-13%,/,TbPGK inh=10µM*
